# Screening data (PubChem BioAssay)
# The list is not random: actives were taken first. Their share in the collection is about 1.5%.
# NALP3 yeast inh: blocks the NALP3 inflammasome reconstituted in yeast; inhibition, % at 10 µM; Yeast reconstituted NLRP3/ASC/caspase-1, beta-gal luminescence, 24 h; AID 2825; 0.39% of 330,000 active;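 active = inhibition of 50% or more; inactive = inhibition below 50%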
# Efflux pump mplx: blocks antifungal efflux pumps in multiplex yeast assay | S. cerevisiae Candida pump triplex, Nile Red efflux | inhibition, % at 10 µM | 0.44% of 330,000 active | AID 485275;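 active = plate passing quality check with inhibition over a set limit, or well fluorescence over plate mean plus 4 SD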;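 also: Nile Red retained in pooled yeast measured as flow cytometry median fluorescence; higher means more Nile Red kept so more efflux inhibition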
# PolyA inhibitor: blocks polyadenylation in yeast reporter cells | AID 1875 | 0.02% of 300,000 active | S. cerevisiae SKY197-pL101 polyadenylation reporter, beta-gal luminescence; efflux-impaired pdr1/pdr3 knockout yeast; score 100 = 6 SD above DMSO | activity score, % at 12 µM;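 active = lowest replicate activity score at least 50, where 100 means six control SD above control mean; inconclusive = lowest score under 50 but half or more replicates reach 50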;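 also: yeast exposed to compound for 9 h at 30 °C; higher score means more reporter readthrough which indicates perturbed polyadenylation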
# HDAC3 inhib: blocks human histone deacetylase 3; AID 2718; inhibition, % at 8.3 µM; recombinant HDAC3, fluorogenic peptide/trypsin coupled, fluorescence; 0.15% of 320,000 active; O15379; in the data active = inhibition above about 26%, passing the limit was not always enough; inconclusive = no clear call, values can overlap the other calls
# Target sequence (O15379 whole entry, looked up): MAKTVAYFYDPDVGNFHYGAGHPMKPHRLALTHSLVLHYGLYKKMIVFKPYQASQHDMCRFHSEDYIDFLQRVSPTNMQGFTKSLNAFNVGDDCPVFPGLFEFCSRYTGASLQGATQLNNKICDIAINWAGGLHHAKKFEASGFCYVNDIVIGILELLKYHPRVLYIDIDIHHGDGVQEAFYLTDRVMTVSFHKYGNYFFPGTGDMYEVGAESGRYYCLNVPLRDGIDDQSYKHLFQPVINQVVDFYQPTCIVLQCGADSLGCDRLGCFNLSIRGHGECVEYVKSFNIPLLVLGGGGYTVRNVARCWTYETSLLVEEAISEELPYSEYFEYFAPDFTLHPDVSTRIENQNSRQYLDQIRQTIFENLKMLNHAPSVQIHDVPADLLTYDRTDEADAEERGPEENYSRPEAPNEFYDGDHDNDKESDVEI
# NALP1 inh: inhibitors of NALP1 inflammasome in yeast; S. cerevisiae NALP1/ASC/caspase-1 growth, X-gal OD620, 72 h; 0.61% of 280,000 active; inhibition, % at 10 µM; in the data active = inhibition mostly above about 24%, no sharp cut-off; inactive = mostly below about 32%
# GASC-1 inh: inhibitors of human GASC-1 (JMJD2C) demethylase; Q9H3R0; AID 2099; inhibition, % at 2.35 µM; GST-JMJD2C(1-420) H3K9me3 demethylation, DELFIA europium; 0.069% of 330,000 active;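 active = more than half of a compound's replicate wells show inhibition beyond 50%, single wells judged on their own value; inconclusive = some, but no more than half, of replicates pass 50% inhibition; inactive = no replicate passes 50% inhibition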;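 also: signal counts dimethyl H3K9 product captured on neutravidin plate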
# Cmpd fluor yeast: compound fluorescence in yeast efflux pump counter-screen; shares compounds with Efflux pump mplx; S. cerevisiae AD/pABC3, flow cytometry; fluorescence ratio to DMSO, % at 10 µM; 4% of 1,700 active; AID 588517;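 active = fluorescence ratio to DMSO above its plate's cutoff, the plate mean ratio plus 5 SD, cut at about 210% in these data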;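 also: unstained yeast with no Nile Red so the signal is compound autofluorescence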
# CaMdr1 efflux inh: inhibitors of Candida albicans Mdr1 efflux pump; inhibition, % at 10 µM; S. cerevisiae AD/CaMDR1, Nile Red efflux, flow cytometry; 1% of 1,700 active; shares compounds with Efflux pump mplx; in the data active = inhibition above about 26%;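 also: higher means more Nile Red retained so more efflux inhibition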
# CaCdr2 efflux inh: blocks the Candida albicans Cdr2 efflux pump in yeast; shares compounds with Efflux pump mplx; S. cerevisiae AD/CaCDR2, Nile Red retention, flow cytometry; Nile Red retention ratio vs DMSO, % at 10 µM; 4% of 1,700 active; in the data active = Nile Red retention ratio vs DMSO above about 190%;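 also: higher ratio means more blocking of Cdr2 efflux of the dye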
# Cdr1 pump inh: Candida Cdr1 efflux pump inhibition | shares compounds with Efflux pump mplx | S. cerevisiae AD/CaCDR1, Nile Red efflux, flow cytometry | inhibition, % at 10 µM | AID 588522 | 1% of 1,700 active;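 active = inhibition above the screen-wide mean plus twice its standard deviation, cut at about 32% in these data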
# A number is an active result; . = inactive; ? = inconclusive; / = no result shown.
SMILES,NALP3 yeast inh,Efflux pump mplx,PolyA inhibitor,HDAC3 inhib,NALP1 inh,GASC-1 inh,Cmpd fluor yeast,CaMdr1 efflux inh,CaCdr2 efflux inh,Cdr1 pump inh
O=C(COc1ccc(Cl)cc1Cl)NN1C(=O)/C(=C\c2ccc(Cl)cc2)SC1=S,.,.,.,.,.,.,.,.,.,.
Cc1ccc(-n2nc3c(=O)n(CC(=O)NCc4cccs4)nc(C)c3c2C)cc1,.,.,.,.,.,.,.,.,.,.
COc1ccc(-c2nc3ccccc3c(=O)n2CCOc2cc(C)ccc2C)cc1,.,0.7,.,.,.,.,.,.,.,.
Cc1cccc(C(=O)Oc2csc(=S)n2C(=O)c2cccc(C)c2)c1,.,.,.,.,.,.,/,/,/,/
CCCNC(=O)NC(=O)CSc1nc2ccccc2c(=O)n1Cc1ccncc1,.,.,.,.,.,.,/,/,/,/
CCOc1ccc(CNC(=O)Cn2nc(C)c3c(C)n(-c4ccc(C)cc4)nc3c2=O)cc1,.,.,.,?,.,.,.,.,.,.
O=C(CCc1ccccc1)NC(=S)Nc1ccc(S(=O)(=O)N2CCOCC2)cc1,.,8.0,.,.,.,.,.,.,.,.
O=S(=O)(NC1CCCC1)c1ccc(S(=O)(=O)N2CCN(c3ccccc3)CC2)cc1,.,2.0,.,.,.,.,.,.,.,.
COc1ccc(CCC(=O)Nc2cc(S(=O)(=O)N3CCCCC3)ccc2N(C)C)cc1,.,1.1,/,.,/,.,.,.,.,.
COc1cccc(/C=C/C(=O)N2CC(C)OC(C)C2)c1OC (centres undefined),.,1.7,?,.,.,.,.,.,.,.
COCCNC(=O)CSc1nc2cc(OC)c(OC)cc2c(=O)n1Cc1ccc(OC)cc1,.,.,.,.,.,.,/,/,/,/
COc1ccccc1CN(Cc1cc2cc3c(cc2[nH]c1=O)OCCO3)Cc1nnnn1Cc1ccco1,.,1.4,.,.,.,.,.,.,.,.
CCOC(=O)N1CCN(C(=O)c2cc(COc3cccc(C(F)(F)F)c3)on2)CC1,.,.,.,.,.,.,/,/,/,/
O=C1C(Cc2cccc([N+](=O)[O-])c2)SC(=Nc2ccccc2)N1c1ccccc1 (centres undefined),.,13,.,.,.,.,.,.,.,.
CCOc1ccc(N2C(=O)CC(N(C)Cc3ccccc3)C2=O)cc1 (centres undefined),.,15,.,.,.,.,.,.,.,.
O=C(NNC(=O)c1cc2ccccc2[nH]1)OCc1ccccc1,.,.,/,.,/,/,/,/,/,/
Cc1nc(C)n(CC(=O)N2CCCC(C(=O)c3cccc4ccccc34)C2)n1 (centres undefined),.,.,.,.,.,.,/,/,/,/
CCCOc1ccc(C(=O)Nc2ccc(NC(=O)c3cccs3)cc2)cc1,.,1.7,.,.,.,.,.,.,.,.
COc1ccc2cc([C@@H](C)C(=O)O)ccc2c1,.,.,/,.,/,/,/,/,/,/
COc1ccc(CNC(=O)CNS(=O)(=O)c2cccs2)cc1,.,.,.,.,.,.,/,/,/,/
CCOc1ccc(S(=O)(=O)N(C(=O)c2ccco2)c2cc3sc(=O)oc3c3ccccc23)cc1,.,2.0,.,.,.,.,.,.,.,.
Cc1cc(S(=O)(=O)NCC(c2ccc3c(c2)OCO3)N2CCOCC2)ccc1F (centres undefined),.,1.0,.,.,/,.,.,.,.,.
O=c1/c(=C/c2cn(-c3ccccc3)nc2-c2ccc(F)cc2)sc2nc3ccccc3n12,/,/,/,/,.,/,/,/,/,/
O=C(CCSc1ccc(F)cc1)NNC(=O)c1ccccc1Cl,.,.,/,.,/,.,/,/,/,/
CC[C@@H]1C=C(C)C[C@H](C)C[C@H](OC)[C@H]2O[C@@](O)(C(=O)C(=O)N3CCCC[C@H]3C(=O)O[C@H](/C(C)=C/[C@@H]3CC[C@@H](O)[C@H](OC)C3)[C@H](C)[C@@H](O)CC1=O)[C@H](C)C[C@@H]2OC,/,/,/,/,.,/,/,/,/,/
SMILES,NALP3 yeast inh,Efflux pump mplx,PolyA inhibitor,HDAC3 inhib,NALP1 inh,GASC-1 inh,Cmpd fluor yeast,CaMdr1 efflux inh,CaCdr2 efflux inh,Cdr1 pump inh
COc1cccc(-c2c(C(=O)N/N=C(\C)c3ccc(Cl)s3)nnn2-c2nonc2N)c1,.,4.6,.,.,.,.,.,.,.,.
O=C(COC(=O)C1CC1)Nc1ccc(S(=O)(=O)N2CCOCC2)cc1,.,.,/,.,/,.,/,/,/,/
CC(=O)Oc1oc(-c2ccccc2)nc1C=Nc1ccc(N(C)C)cc1,.,.,.,.,.,.,/,/,/,/
COc1ccc(NC(=O)N(C)C[C@H]2Oc3ccc(NC(=O)Cn4cnnn4)cc3C(=O)N([C@H](C)CO)C[C@@H]2C)cc1,.,.,/,.,/,.,/,/,/,/
O=C(Nc1ccccc1O)c1cc2cc(Br)ccc2oc1=O,.,1.3,.,.,.,.,.,.,.,.
O=C(O)CNS(=O)(=O)c1ccc2c3c(cccc13)C(=O)N2,.,0.7,.,.,.,.,.,.,.,.
CCN(CC)CCOC(=O)c1cccc(Br)c1,.,.,.,.,.,.,/,/,/,/
CCN(CC)S(=O)(=O)c1ccc(OC(C)C)c(NC(=O)C2=COCCO2)c1,.,.,?,.,/,.,/,/,/,/
CCCCCCCCC(=O)N/N=C(\C)c1cccnc1,.,.,.,.,.,.,/,/,/,/
CCc1ccc(C2=CC(c3cc(Br)ccc3F)n3ncnc3N2)cc1 (centres undefined),.,0.9,/,.,.,.,.,.,.,.
O=C(Nc1ccc(CN2CCOCC2)cc1)c1ccc(Br)o1,.,1.7,.,.,.,.,.,.,.,.
O=C(Nc1ccc(Cc2nc3ccccc3s2)cc1)c1ccncc1,.,.,.,.,.,.,/,/,/,/
Cc1cc(C)c(NC(=O)COC(=O)CCc2ccc(S(=O)(=O)N3CCCCC3)cc2)c(C)c1,.,.,.,.,.,.,/,/,/,/
COc1ccc(NCC(=O)Nc2cccc(C(F)(F)F)c2)cc1S(=O)(=O)N1CCOCC1,.,.,/,.,/,.,/,/,/,/
O=[N+]([O-])c1cc(C(F)(F)F)ccc1NCCc1ccccn1,.,0.9,.,.,/,.,.,.,.,.
O=C(CN1CCCc2ccccc21)N/N=C/c1ccccc1,.,.,.,.,.,.,/,/,/,/
COc1ccc(CC(=O)Nc2cc(S(=O)(=O)N3CCCCC3)ccc2C)cc1,.,/,/,/,/,/,/,/,/,/
CN(C)C(=O)CSc1nc2ccc(N3C(=O)c4ccccc4C3=O)cc2s1,.,0.7,.,.,.,.,.,.,.,.
Cc1cc(NC(=O)CCC(=O)N(CC(=O)NC2CCCC2)Cc2ccc(F)cc2)no1,.,.,.,.,/,.,.,.,.,.
